# Test results taken from PubChem BioAssay AID2544 (Sanford-Burnham Center for Chemical Genomics, 2010).
# The whole screen tested about 330,000 compounds, of which about 390 (0.12%) were called active. The sample as a whole holds a higher share of actives than the screen did. Unmarked numbers belong to inactive results.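 The calls were made as follows: active = inhibition reaching a set limit with compound at 10 µM in the primary screen (cut at about 35% in these data); inactive = the rest.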
# Biological target: Intestinal-type alkaline phosphatase (Homo sapiens) (UniProt P09923)
# Test: blockers of intestinal alkaline phosphatase activity – biochemical, luminescence, uHTS, primary screen (AID 2544);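 also: plate controls were DMSO wells with enzyme for no effect and no-enzyme buffer wells for full effect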
# Conditions: purified IAP, CDP-Star luminescence, 30 min; at 10 µM; active compounds read high
# Chain of Intestinal-type alkaline phosphatase (Homo sapiens) (P09923 whole entry, looked up): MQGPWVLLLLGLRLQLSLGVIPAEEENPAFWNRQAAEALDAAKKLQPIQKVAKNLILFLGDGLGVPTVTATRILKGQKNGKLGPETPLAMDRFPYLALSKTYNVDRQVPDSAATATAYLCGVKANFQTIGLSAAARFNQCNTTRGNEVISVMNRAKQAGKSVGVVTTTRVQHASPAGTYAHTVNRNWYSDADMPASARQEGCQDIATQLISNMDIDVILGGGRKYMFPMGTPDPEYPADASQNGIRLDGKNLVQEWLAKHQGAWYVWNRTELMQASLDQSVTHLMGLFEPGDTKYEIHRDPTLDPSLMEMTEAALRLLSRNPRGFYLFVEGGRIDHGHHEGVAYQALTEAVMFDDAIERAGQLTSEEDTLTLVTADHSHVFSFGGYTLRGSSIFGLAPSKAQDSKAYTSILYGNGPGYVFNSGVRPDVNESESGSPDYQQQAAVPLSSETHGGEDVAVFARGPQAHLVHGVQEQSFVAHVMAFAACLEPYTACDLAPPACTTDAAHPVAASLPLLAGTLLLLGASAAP
row,Compound,inhibition
1,c1ccc(CSCCc2ccncc2)cc1,39.6% (active)
2,Cc1noc(C)c1COc1ccccc1C(=O)N(C)CC(=O)Nc1cccc(F)c1,-9.4%
3,O=C1CN(C(=O)COC(=O)c2cnc(Cl)c(Cl)c2)c2ccccc2N1,6.4%
4,COc1cccc(C(=O)n2ccc(-c3cccs3)n2)c1,0.5%
5,Cc1cc([N+](=O)[O-])nn1CCCC(=O)Nc1cccnc1Cl,6.1%
6,COC(=O)CSc1nnc(NC(=O)CCc2ccccc2)s1,-5.1%
7,CN(C)/C=C1\C=C(c2ccccc2)OC1=O,0.7%
8,CCOC(=O)c1cc2c(nc1NC(=S)Nc1ccccc1)CC(C)(CC)OC2 (stereo not drawn),-6.3%
9,COc1ccc(CNC(=O)CSc2n[nH]c(N)n2)cc1OC,5.7%
10,O=C(COC(=O)Cc1c[nH]c2ccccc12)NCCc1ccccc1,14.4%
11,COc1ccc(C2C(C#N)=C(N)N(c3ncn[nH]3)C3=C2C(=O)CCC3)cc1 (stereo not drawn),6.9%
12,O=C(CNC(=O)c1n[nH]c2ccccc12)Nc1cc(Cl)ccc1Cl,-16.2%
13,CSc1ccc(S(=O)(=O)Nc2cccc(F)c2)cc1,7%
14,CCS(=O)(=O)N1CCC(N2CCN(c3ccccc3)CC2)CC1,15%
15,O=C(NCCN1CCOCC1)[C@H](Cc1ccccc1)N1C(=O)c2ccccc2C1=O,41.1% (active)
16,Cc1cc(C(F)F)nn1CC(=O)NC1CCCCCC1,14%
17,COc1ccc(-c2nc3cc(C)ccn3c2NC2CCCCC2)cc1SC1CCCCC1,18.9%
18,CC1(C)OC(=O)C(=CNC(CO)C(=O)O)C(=O)O1 (stereo not drawn),4.1%
19,CS(=O)(=O)c1sc(C(=O)NC(=S)Nc2ccc(OC(F)(F)F)cc2)c2c1C=CCC2,-34.5%
20,Cc1ccc(S(=O)(=O)Nc2ccc(F)c(S(=O)(=O)N3CCOCC3)c2)cc1,-6.7%
21,CCOC(=O)C1CCN(Cc2coc3ccc(Cl)cc3c2=O)CC1,-6.6%
22,COc1cc(/C=C2/SC(=S)N(Cc3ccccc3)C2=O)cc(OC)c1O,39.3% (active)
23,COc1ccc([N+](=O)[O-])cc1C1NN=C(c2cccc3ccccc23)S1 (stereo not drawn),-10.4%
24,Cc1ccc(Cn2c(=N)c(S(=O)(=O)c3ccc(C)cc3)cc3c(=O)n4ccccc4nc32)cc1,-7.4%

row,Compound,inhibition
1,CN(C(=O)CSc1cccc[n+]1[O-])C1CCCCC1,2.3%
2,CCc1c(C)nc(N)n2c(SCC(=O)NC3CCCCC3)nnc12,-2.5%
3,COc1cccc(CNS(=O)(=O)c2ccc3c(c2)CC(C)N3C(=O)C2CCC2)c1 (stereo not drawn),4.9%
4,CCOCCCN(C(=O)Cn1nnc(-c2ccc(OC)c(OC)c2)n1)C(CC)C(=O)NC1CCCC1 (stereo not drawn),-21.9%
5,Cc1nc(-c2ccc(F)cc2)c(CC(=O)Nc2cc(S(=O)(=O)N3CCCCC3)ccc2C)s1,-13.3%
6,Cc1ccc(CN2CCN(Cc3cccc(C)n3)CC2CCO)cc1 (stereo not drawn),4.3%
7,C/C(Cc1ccccc1)=N\NC(=O)CNC(=O)c1ccc2c(c1)OCCO2,1.8%
8,Cc1ccc(S(=O)(=O)CCC(=O)OCC(=O)N(C)C2CCS(=O)(=O)C2)cc1 (stereo not drawn),-12.8%
9,CC(=O)c1cccc(NC(=O)C2CCCN2S(=O)(=O)c2cccc3nsnc23)c1 (stereo not drawn),18.3%
10,CCNC(=S)N(CCc1c(C)[nH]c2ccc(C)cc12)Cc1ccco1,3.7%
11,CS(=O)(=O)Nc1ccccc1C(=O)OCC(=O)NC1CC1,-0.7%
12,CC(=O)c1ccc(N2CCN(CC(=O)Nc3ccccc3N3CCOCC3)CC2)cc1,6.2%
13,O=C(NCc1ccc2c(c1)OCO2)C1CCCN(S(=O)(=O)c2cccs2)C1 (stereo not drawn),17.9%
14,CC(Oc1ccccc1)C(=O)NN1Cc2ccccc2C1=N (stereo not drawn),-9.2%
15,Cc1cc(C)nc(-n2ncc3c2CC(c2ccc(C(C)C)cc2)CC3=O)n1 (stereo not drawn),3.4%
16,CC1(C)O[C@@H]2[C@H](O1)[C@@H](COS(=O)(=O)O)O[C@H]2n1cnc2c(=O)[nH]cnc21,-9%
17,COc1ccccc1C1CCN(C(=S)Nc2ccc(Br)cc2)CC1,5.9%
18,CCCC1C(c2ccccc2)C(C#N)(C#N)C2(C#N)CC1(N)NC2=O (stereo not drawn),-3.9%
19,COc1ccc(CNC(=O)/C(C#N)=C/c2cccc(OC)c2OC)cc1,-1.8%
20,Cc1c(C=O)c2ccccn2c1C(=O)c1ccncc1,35.9% (active)
21,CCOC(=O)c1ccc(NC(=O)CCn2c(=O)oc3ccccc32)cc1,-9.6%
22,Cc1cc2ccccn2c1C(=O)c1cccc(F)c1,18.3%
23,Cc1cccc(C(=O)Nc2ccc(C(=O)/C=C/c3cccs3)cc2)c1,-7.8%
24,CN=C1SC(CC(=O)Nc2ccc(C(=O)O)cc2)C(=O)N1C (stereo not drawn),15.6%

row,Compound,inhibition
1,O=S(=O)(c1ccc(F)cc1)n1ccc(-c2cnc(-c3ccccc3)s2)n1,5.2%
2,CCOC(=O)N1CCN(S(=O)(=O)c2cc3c(cc2C)NC(=O)CO3)CC1,-3.7%
3,Cc1c(C(=O)NNC(=O)c2ccncc2)oc2ccccc12,-50.2%
4,NC(=O)c1nsc(C(=O)N(CC(=O)NCc2ccc(F)cc2)Cc2ccco2)c1N,-10.8%
5,O=C(Nc1cc(S(=O)(=O)N2CCOCC2)ccc1OCC(F)(F)F)c1ccc(N2CCCC2=O)cc1,2.5%
6,CN1/C(=c2/s/c(=C3/C(=O)N(c4ccccc4)NC3=Nc3ccccc3)n(C)c2=O)C(C)(C)c2ccccc21,35% (active)
7,O=C(O)CCn1c(O)c(C=C2N=c3ccccc3=N2)sc1=S,-32.1%
8,CCn1nnnc1SCC(=O)c1ccc(C)cc1C,-4%
9,COc1cccc(/C=C2/SC(=S)N(CC(=O)NC3C=CS(=O)(=O)C3)C2=O)c1 (stereo not drawn),-52%
10,CSC1=NC2(C)CCCCC2C12C=CC(=O)C=C2 (stereo not drawn),12.2%
11,O=C(NCCCN1CCCCC1)C1CC(=O)N(CCc2ccccc2)C1 (stereo not drawn),-4.4%
12,COc1cccc(CNS(=O)(=O)c2csc(C(N)=O)c2)c1,13.3%
13,O=C(/C=C/c1cccc(C(F)(F)F)c1)N1CCN(c2ccccn2)CC1,-1.3%
14,Cc1cc(C)c2c(n1)sc1c(=O)n(-c3ccccc3)c(=O)[nH]c12,5.6%
15,CCCC(C(=O)NCc1ccco1)N(C(=O)CNS(=O)(=O)c1ccccc1)C1CCCC1 (stereo not drawn),-14.9%
16,O=C(CN1CCC(NC(=O)C2CC2)CC1)Nc1ccccc1[N+](=O)[O-],1.9%
17,CCN(C(=O)COC(=O)Cc1c(F)cccc1Cl)c1c(N)n(Cc2ccccc2)c(=O)[nH]c1=O,-9.2%
18,CCOc1ccc(NC(=O)CN(C)C(=O)CCSc2ccc(F)cc2)cc1OCC,-1.7%
19,CC(=O)Nc1ccc(S(=O)(=O)NCC(=O)OCC(=O)c2ccc[nH]2)cc1,5.4%
20,COc1c(O)cc2oc(-c3ccc(O)c(O)c3)cc(=O)c2c1O,40.1% (active)
21,CCCCc1nc(NCCN)c(C#N)c2c1CSC(C)(C)C2,6.8%
22,O=C(CSc1nccn1-c1cccc(F)c1)NC1CCCC1,2.7%
23,CC(C)Oc1c(Br)cc(Br)cc1/C=N/NC(N)=S,14.7%
24,Cc1ccc(C(=O)NNC2=Nc3cc([N+](=O)[O-])ccc3OC2)cc1,-72.1%

row,Compound,inhibition
1,Cc1ccc2cccc(S(=O)(=O)N3CCN(c4ccccc4F)CC3)c2n1,22.1%
2,COCCSc1nnc(NC(=O)CCS(=O)(=O)Cc2ccccc2)s1,35.1% (active)
3,Cn1c(=O)c2sccc2n(Cc2ccc(Br)cc2)c1=O,38.1% (active)
4,CCN(Cc1ccccc1)S(=O)(=O)c1cc(C(=O)O)ccc1OC,-17.1%
5,COc1cccc(CN(C)CC2CCCN(CCc3ccc(Cl)cc3)C2)c1OC (stereo not drawn),-36.9%
6,O=C(c1cccs1)N1CCC(c2nc3ccccc3s2)CC1,22.5%
7,COc1cccc(-n2c(=O)c3c(C)c(C(=O)N(C)C)sc3n(CC(=O)NCCc3ccc(OC)c(OC)c3)c2=O)c1,-1.6%
8,CCCc1cc(C(=O)N2CCCC(CO)(CCCc3ccccc3)C2)n(C)n1 (stereo not drawn),-5.7%
9,O=C(C[n+]1cc(Br)cc2ccccc21)c1ccc(F)cc1,-5.7%
10,Cc1cc(C)c(SCCc2ccncc2)c(C)c1,-12.6%
11,Cc1ccc(C(C)(C)C)c(OCCCCN2CCCC2)c1,10.8%
12,CS(=O)(=O)N(CC(=O)N1CCOCC1)c1cccc(Cl)c1Cl,-16.2%
13,O=C(CC(Cc1ccccc1)C(=O)O)NCCc1ccc2c(c1)OCO2 (stereo not drawn),-65.3%
14,COC(=O)c1ccc(COC(=O)c2cnccn2)cc1,21.3%
15,NC(N)=Nc1nc2ccc(Br)cc2c(=O)[nH]1,-7.7%
16,Cc1cccn2c(=O)nc(SCC(=O)NCc3ccccc3Cl)nc12,-1.6%
17,O=C(CN1C(=O)NC(Cc2c[nH]c3ccccc23)C1=O)Nc1ccccc1C(F)(F)F (stereo not drawn),-22.4%
18,Cc1c(Cl)cccc1NC(=O)[C@@]1(CC(=O)O)CC(/C=C/c2ccccc2)=NO1,11%
19,c1csc(-c2nnc(COc3ncnc4sccc34)o2)c1,13.5%
20,CC#CC[N+](C)(C)CCCCCC,6.2%
21,O=C(NCc1ccco1)c1ccc(Cn2c(=O)c3sccc3n(Cc3ccc(F)cc3)c2=O)cc1,1.3%
